This is an account of results in PubChem BioAssay (NCI).

This is part of a sample that, as a whole, favours compounds with a hit. Of some 83,000 tested, about 20% had one in any assay.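 96-well plates, one dose, 48 hours. Percent growth reported; active if below 10.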 A number with no mark means an inactive call. Activity calls are given as the source filed them.

The test system of this test is HL-60(TB) leukemia. The test can be described thus: NCI-60 one-dose screen, 48 h (100 = growth as untreated, 0 = no growth, -100 = all killed). As to conditions: 10 µM unless noted.
With `C=C(C)[C@@H]1CC[C@]2(C)[C@H](CC(=O)N[C@H]3[C@@H]4C[C@](C)(C(=O)OC)CC[C@]4(C)CC[C@]32C)[C@@]1(C)CCC#N`, the growth is 83.1%.

Turning to `COc1cc2c(cc1O)c(=O)n(CCN(C)C)c1c3cc4c(cc3ncc21)OCO4`, the growth is -29.2% (active).

With `CC(C)(C)C(=O)OCOP(=O)(OCOC(=O)C(C)(C)C)C1CC(O)N(O)C1=O` (configuration not stated), the growth was 13.1%.

Consider `Cc1ccc(-c2nc(N3CCN(CC(=O)Nc4ccc(Cl)cc4)CC3)c3ccccc3n2)cc1`, for which the growth was 99.8%.

As for `O=c1oc2ccccc2cc1-c1nn(-c2ccccc2)cc1/C=N/Nc1nc(-c2ccccc2)c(N=Nc2ccccc2)s1`, the growth was 58.1%.

Consider `Cc1cc(F)ccc1S(=O)(=O)Nc1cc(-c2c(O)ccc3ccccc23)c(O)c2ccccc12`, for which the growth is -10.8% (active).

With `COc1ccc(NC(=O)CCn2cnc3c(cc(-c4ccccc4)n3-c3ccccc3)c2=O)cc1`, the growth is 95.9%.

Regarding `CCc1ccc(C2=NN(c3ccc(S(C)(=O)=O)cc3)C(=O)CC2)cc1`, the growth is 6.73% (active).

Turning to `COc1cc(CNc2ccccc2C(=O)N2CCN(C(=O)c3cc(-c4cc(OC)c(OC)c(OC)c4)n4nc(-c5ccccc5)cc4n3)CC2)cc(OC)c1OC`, the growth is 34.7%.

As for `c1ccc(-c2nn(-c3ccccc3)[n+](-c3cccc4ccccc34)n2)cc1`, the growth was -25.8% (active).

Take `COc1ccc(/C=C2\SC(=S)N(CCCN3CCOCC3)C2=O)c(OC)c1`: the growth is 83.1%.

Take `COc1ccc2c(c1)CC=C1[C@@H]2CC[C@]2(C)C(=O)/C(=N/O)C[C@@H]12`: the growth is 53.4%.
